# Bioassay records: PubChem BioAssay, National Center for Advancing Translational Sciences (NCATS)
# Only a selection was taken, and hits are over-represented in it overall.
# ERK EGF inh: qHTS Assay for Inhibitors of the ERK Signaling Pathway using a Homogeneous Screening Assay; Stimulation with EGF. HEK293-V1b, EGF-stimulated phospho-ERK AlphaScreen. Potency, µM (top dose mostly 11.5 µM), for the others: at the highest dose activity change, negative = inhibition, usual class: inhibitors. 130,000 tested, 0.41% active; active = well fitted inhibition curve with a large enough effect;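 note: plate controls were stimulated vehicle wells for no effect and unstimulated vehicle basal for full effect; nearly all actives have a fitted effect of over 55% in size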
#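 After overnight plating in 1% FBS, HEK293-V1b cells received test compound for half an hour, then a 5 min pulse of EGF (25 nM); ERK phosphorylation in lysates was read by bead-based AlphaScreen.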
# * marks the source's active call; other numbers are inactive results; [ ] = remark or other dose. Potency is the fitted concentration of half-maximal effect.
SMILES,ERK EGF inh
Cn1c(=O)cc2c3c(c(N4CCCCC4)ccc31)C(=O)c1ccccc1-2,22µM*
Cc1ccc(NC(=O)/C=C/c2ccc3c(c2)OCO3)cc1S(=O)(=O)N1CCOCC1,28µM*
O=C(c1cccc(F)c1)N1CCC[C@@]2(CCN(C(c3ccccc3)c3ccccc3)C2)C1,-18%
N#C/C(=C\c1ccc(-c2ccccc2)cc1)c1nc(-c2ccco2)cs1,6%
Clc1ccccc1-c1nccc(-n2ccnc2)n1,26%
CCCOc1ccc(CN2CCOCC2)cc1OC,4%[57.5 µM]
C=CS(=O)(=O)c1ccc(Oc2ccc(S(=O)(=O)C=C)cc2)cc1,13µM*
C=CCOC(=O)N[C@@H](c1ccc(Br)cc1)C(C(C)=O)C(C)=O,0%
COc1ccc(Nc2ncnc3ccc([N+](=O)[O-])cc23)c(OC)c1,1%
CCC(CC)=NNc1ccc([N+](=O)[O-])cc1[N+](=O)[O-],-4%
C=CCOC(=O)C1=C(C)Nc2[nH]c(=O)[nH]c(=O)c2C1c1ccccc1 (stereo not given),4%
CN1CCC2(CC1)CCN(C(=O)c1ccncc1)CC2,-5%
Cn1c(O)c(C=Nc2ccc(N3CCOCC3)cc2)c(=O)n(C)c1=S,-3%
C=C(C(=O)OC)C(NC(=O)OC)c1ccccc1 (stereo not given),0%
COc1ccc(-c2nc(-c3ccccc3)oc2Nc2ccccc2C)cc1,-9%
CCc1cc(OCCOCCN(C)C)ccc1Cl,5%
COc1ccc(N2C(=O)C3C(C2=O)C3(c2ccccc2)c2ccccc2)cc1 (stereo not given),-4%[57.5 µM]
C=CC[C@@](C(C)=O)(C(=O)OC)C(NC(=O)OC)c1ccccc1 (stereo not given in full),-2%
COC(=O)[C@@H]1C[C@@H]2CC[C@@H](O)C[C@@H]2N1Cc1ccc(C)s1,1%
CN1[C@H](Cc2ccccc2)C=C[C@]1(C)C(=O)NCC1CC1,3%
O=C(NC[C@H]1CCCCN1)c1cc(OCC(F)(F)F)ccc1OCC(F)(F)F,-19%
CC1=CC(=O)C2C(C)(C)CCC[C@@]2(C)[C@@]1(O)CCc1ccoc1 (stereo not given in full),28%
NCCC(O)C(=O)NC1C[C@@H](N)[C@H](O[C@@H]2OC(CN)C(O)C(O)C2O)C(O)[C@H]1O[C@H]1OC(CO)C(O)C(N)C1O (stereo not given in full),-1%
c1coc(CNc2ncnc3[nH]ncc23)c1,-2%[57.5 µM]
NNC(=O)c1ccc(COc2cccc3cccnc23)cc1,-2%
SMILES,ERK EGF inh
Cc1ccc(NC(=O)c2ccc(OCC3CCCO3)cc2)cc1 (stereo not given),2%
Cc1cccc(NC(=O)c2ccc(NC(C)c3ccccc3)c([N+](=O)[O-])c2)n1 (stereo not given),14µM*
C=C(C)C(=O)/C=C/c1ccc(C(F)(F)F)cc1,-7%
CC1(C)CC[C@]2(C(=O)O)C(O)C[C@@]3(C)C(=CCC4[C@@]5(C)CCC(O)C(C)(C)C5CC[C@@]43C)C2C1 (stereo not given in full),15%
COc1ccc(-c2nc3cnc(N4CCNCC4)nc3n(C3CC3)c2=O)cc1,4%
CC(C)C(=O)NC(=S)Nc1ccc(CN2CCOCC2)cc1,-7%
COc1ccc(-c2csc3ncnc(Nc4ccc(O)cc4)c23)cc1,28µM*
CCCCCCCC/C=C\CCCCCCCC(=O)N[C@@H](CO)Cc1ccc(O)cc1,4%
CCCCC/C=C\C/C=C\C/C=C\CCCCCCC(=O)NCC(=O)O,-6%
N#C/C(=C\C1=C(N2CCOCC2)C(=C/c2cccc([N+](=O)[O-])c2)/CC1)C(=O)Nc1ccccc1F,3.5µM*
COC(=O)CC1c2ccccc2C(Cc2ccc3c(c2)OCO3)=C(C)N1C(=O)OC (stereo not given),4%
O=C(NC(=S)Nc1ccc(CN2CCOCC2)cc1)c1ccc(-c2ccc(Cl)cc2)o1,-1%[57.5 µM]
Cc1ccc(-n2[nH]c(C)c(/C=N/Nc3ccc([N+](=O)[O-])cc3[N+](=O)[O-])c2=O)cc1C,16µM*
CCCCC[C@H](O)/C=C/[C@@H]1[C@H](C/C=C\CCCC(=O)O)[C@@H](O)C[C@H]1O,9%
Cc1nc2cnc(Nc3ccccc3)nc2n(C)c1=O,-3%
COC(=O)CC1c2ccccc2C=C(C2CC2)N1C(=O)OC (stereo not given),-10%
O=C(NC(c1ccccc1)c1ccccn1)c1cccc([N+](=O)[O-])c1 (stereo not given),11%
COc1cc2c(cc1OC)[C@H](C)N(CC1C(=O)O[C@@H]3C[C@@]4(C)CCC[C@H](C)[C@@]45OC5[C@H]13)CC2 (stereo not given in full),-6%
CCN1C(=O)/C(=C/C=C2/Sc3ccc4ccccc4c3N2CCO)SC1=S,2%
COc1ccc(NC(=O)N2CC[C@@]3(CCCN(C(=O)c4ccncc4)C3)C2)cc1,-9%
CC(NC(=O)C12CC3CC(CC(C3)C1)C2)C(=O)N/N=C/C1=C(N2CCOCC2)C(=C\c2cccc([N+](=O)[O-])c2)/CC1 (stereo not given),19%
CCCCCCCCCCCCCCC(C(=O)O)C(O)(CC(=O)OC)C(=O)O (stereo not given),23%
CCC1=NN2C(=N)/C(=C\c3cccn3-c3ccc(Cl)cc3)C(=O)N=C2S1,-4%
COc1ccc(CNc2ncnc3cc(OC)c(OC)cc23)cc1OC,1%[57.5 µM]
Cn1cccc1C(=O)N1CCC2(CCCN(C(=O)Nc3ccccc3)C2)CC1,9%
SMILES,ERK EGF inh
Cc1ccc(NC(=O)c2cccs2)cc1S(=O)(=O)Nc1cccc(Cl)c1,20µM*
O=C(O)c1ccc(Nc2ncnc3scc(-c4ccccc4)c23)cc1,-10%
COc1ccc(NC(=O)N2CCC(c3nc4ccccc4[nH]3)CC2)cc1,2%
COc1ccc(Oc2ncc3nc(CCc4ccccc4)c(=O)n(CCC#N)c3n2)cc1,-2%
COc1ccc(C(=O)/C=C/c2ccccc2)c(O)c1,-8%[57.5 µM]
O=C(NCc1ccc(Cl)cc1)c1ccc(CSc2nc3ccncc3[nH]2)cc1,19%[57.5 µM]
Cc1cccc(CNc2cc(-c3cccc(NS(C)(=O)=O)c3)ncn2)c1,17%
Nc1ccccc1SSc1ccccc1N,27%[57.5 µM]
Cc1cc2ccccn2c1C(=O)c1ccc(NN)c([N+](=O)[O-])c1,25µM*
Nc1cc(C(=O)O)c(N)c2c1C(=O)c1ccccc1C2=O,28µM*
C(=N\Nc1nc2ccccc2[nH]1)/c1ccccn1,-5%
Cc1cc([N+](=O)[O-])nn1CCCC(=O)N1CCN(c2ccc(F)cc2)CC1,4%
COc1ccc(N2CC(=O)N(c3ccccc3)C2=S)cc1,5%
COc1ccc(O)c(C(=O)/C=C/c2cc3ccccc3o2)c1,25µM*
CCOC(=O)CC(CC(C)=O)C(=O)OCC (stereo not given),-9%
COCCNc1ccnc(-c2ccccc2CN(C)C)n1,10%
COc1ccccc1NS(=O)(=O)c1cccc(NC(=O)Cc2cccs2)c1,1%
COc1ccc(Nc2nc(-c3ccc4c(c3)NC(=O)CO4)cs2)cc1,20µM*
Cc1cc(N=Nc2ccc(Cl)cc2)cc(CN2CCOCC2)c1O,16µM*
CS(=O)(=O)N1CCC2(CCCN(Cc3ccc(C#N)cc3)C2)CC1,9%
O=C(/C=C/c1ccccc1O)c1ccc(Cl)cc1,40µM*
O=c1cc(-c2ccccc2Cl)oc2cccc(O)c12,-3%
CN(CCCNC(=O)c1cc2c(Cl)nc3ccccc3c2s1)Cc1ccccc1,25µM*
CNC(=O)[C@H]1O[C@@H](n2cnc3c(N)ncnc32)[C@H](O)[C@H]1O,10%
